Laboratory results reported in the supplement of paper PMC3334620.
Whole data set: some 33,000 sequences, median “E-score (-0.5 to 0.5)” near -0.035, cut for the highest 2% near 0.34. The sample as a whole holds a higher share of the highest values than the screen did.

Biological target: T1, Mot3 (UniProt P54785)
T1 sequence: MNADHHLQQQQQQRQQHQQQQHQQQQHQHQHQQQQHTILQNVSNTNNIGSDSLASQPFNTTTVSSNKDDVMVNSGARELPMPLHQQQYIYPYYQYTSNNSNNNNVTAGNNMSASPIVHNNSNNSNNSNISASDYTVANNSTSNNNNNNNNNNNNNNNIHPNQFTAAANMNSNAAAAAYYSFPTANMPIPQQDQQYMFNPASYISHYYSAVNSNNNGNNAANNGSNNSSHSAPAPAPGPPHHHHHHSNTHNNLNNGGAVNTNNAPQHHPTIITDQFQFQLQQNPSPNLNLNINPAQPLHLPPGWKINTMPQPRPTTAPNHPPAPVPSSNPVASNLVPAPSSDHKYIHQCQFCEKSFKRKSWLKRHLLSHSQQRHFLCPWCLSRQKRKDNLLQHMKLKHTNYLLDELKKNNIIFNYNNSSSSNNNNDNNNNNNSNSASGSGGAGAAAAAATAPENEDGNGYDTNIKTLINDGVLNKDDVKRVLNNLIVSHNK
Experiment: PBM E-score (8-mer binding enrichment) (E-score (-0.5 to 0.5)); higher = stronger / more preferred TF binding
Details: protein concentration: 200 nM; construct: GST-full length
Protocol: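 Universal 'all 10-mer' protein binding microarrays (Agilent AMADID 015681) probed with GST-tagged S. cerevisiae TFs (full-length or DBD) made by in vitro transcription/translation (PURExpress), about 100-200 nM. Bound TF was detected with fluorescent anti-GST. Each ungapped 8-mer (which stands for itself and its reverse complement) is scored by the PBM enrichment score (E-score), a modified Wilcoxon-Mann-Whitney statistic from -0.5 to +0.5, computed with the Universal PBM Analysis Suite. Scale: above 0.35 generally sequence-specific binding.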

Sequence | PBM E-score
CCTCTAGA | -0.0256
GATGTAAA | 0.35
GCATGTAC | 0.321
GTTACAAA | 0.223
CGTAAAAA | 0.258
ACCGAGAC | 0.0166
CGTAGGCA | 0.487
GGGGCACA | -0.202
CGCAGGCG | 0.17
TAGGAGCA | 0.0656
CCACGATA | -0.107
AAGTTCCG | 0.0427
GTTCCTGA | 0.428
GGCACGAC | 0.36
CGGGCAAC | -0.129
ACAACGTG | 0.114
TCGGCTAA | -0.0724
CCTGTCGC | -0.046
CACGTTCG | 0.00382
CGGACAAC | -0.0115
GCACAGCA | 0.144
AAGTACCT | 0.338
TTCGCAAA | 0.0552
ACACGGTG | 0.335
GGCCTGCA | -0.0526

Sequence | PBM E-score
ATGTTACC | 0.237
CTGTTAAA | 0.238
GCCCGGTA | -0.0651
AAAGCCGG | -0.133
GACTCCAC | -0.34
CAAGTTGC | 0.144
AGGGTAGG | 0.0464
AAGCGACG | -0.15
ACTATCCA | -0.204
AGTCCCAT | -0.115
CGCACATA | -0.146
CGTAGCGA | -0.285
ATACATCA | 0.16
CACTGTCC | -0.196
GAATGTAA | 0.295
AAGGGGAA | -0.0624
AGGAAATG | 0.262
ATTACATC | 0.356
GACAGGCA | 0.483
CGCACGAC | -0.0534
TAACAGAA | 0.227
AGGTACTG | 0.258
GCCTTGCC | 0.416
AGGAACGC | 0.451
CGTATTTC | 0.215

Sequence | PBM E-score
AAATACAC | 0.37
ATGGCGAC | -0.254
AGAAGGCA | 0.475
CCTCTTGC | 0.0662
GGGAAACA | -0.036
ATGGAACA | -0.111
CCACAAGG | 0.094
CAAGCAGC | -0.0458
ATGTGTAA | 0.352
ATTTAACA | 0.354
CACGCGCC | 0.181
GGGCAAGA | 0.0525
TAGCCAAA | -0.0612
CTTGCCCC | -0.209
GCGGGTCA | 0.0734
CTTTCCTA | 0.399
GCAAGGCC | -0.0626
CGGTCCCA | -0.296
CCTTTGAC | 0.125
AGTTCAGC | -0.141
CAGAAAAA | 0.0512
AGTGGGAT | -0.0984
AAAACTCA | 0.0802
CCCCACGG | -0.224
AAGCACAT | 0.0905

Sequence | PBM E-score
CACAGGGG | 0.118
ATTCCTGA | 0.136
CATGCATG | 0.0529
GGACTACA | 0.102
ATCACACA | 0.143
ACGTGTCT | 0.14
AGCTGGAA | -0.29
ACTAGGCG | 0.168
GTCCGGAA | -0.0613
TATACGCA | 0.272
CTCTAGCA | -0.0349
ATCAGCCC | -0.272
ATCGAACA | -0.0411
ACAGGAGA | -0.0281
AGCTGATC | -0.17
GTATACAC | 0.323
GCAAGACC | -0.0597
ACCTGAAG | -0.135
ACAGCGGC | -0.112
AGGGTCCA | -0.297
CTCGCCAA | -0.0783
CAGGCAAG | 0.491
GGGCAATA | -0.132
GGGCGTGA | -0.066
AAGGCGAA | -0.0356

Sequence | PBM E-score
CTAACTCC | -0.141
ATCCTGCG | 0.0225
GTATGGAA | -0.156
GAGAAGTA | -0.0782
AATAGGTC | 0.0378
CGATTACA | 0.357
CATTTCGG | -0.063
CGGCAATC | -0.109
CAACACGG | 0.302
GGGTACCC | -0.304
ACGTGTCA | 0.342
CGTGTACA | 0.388
AGGCTGTC | -0.15
CAAATGTA | 0.272
AGCAGTCA | 0.0249
ATGTAACC | 0.166
GCCGTGCC | 0.346
CCCTAGTC | -0.163
GAAGGCTA | 0.0397
CCCGGTCG | -0.273
CCCACAGA | -0.053
AGAGGAAA | 0.0488
CCTGTTAA | 0.297
CGTTGATA | 0.114
AAGTCCGT | -0.0474

Sequence | PBM E-score
ACCCCTTC | 0.129
ACCGTGTC | 0.216
GCTAAATA | 0.0782
GCGTGTAC | 0.337
ACGTATCC | -0.129
ATCAGGCC | -0.0425
GCTATGTA | 0.341
CGCGCGTC | 0.0273
AAGGCATG | 0.303
AATGTAAG | 0.201
ACCTTAAA | -0.092
AGGGATCC | -0.223
AAGGAAGG | 0.176
TTAGCTAA | -0.0988
CAGACACC | -0.0175
TGGAGGAA | 0.0436
ATCCACCC | -0.246
AAGCGAGT | -0.0166
GACACATC | -0.0862
CCTACTCA | -0.046
CCAATCCC | -0.127
ACATGAAC | 0.256
AGGCCTCC | -0.166
ACACGATA | 0.345
TCAAGTCA | 0.0447

Sequence | PBM E-score
AAAGGGGG | -0.0401
CGGGGATC | -0.303
GTTACCTA | 0.369
CTAGCGGA | -0.00619
ACAATACC | 0.172
GGCGTAAA | 0.146
CCTTTCTC | -0.0866
CGGGAACA | 0.147
AACACACT | 0.22
AGTTAACA | 0.279
TACAAGCA | 0.284
AGGCACAG | 0.491
AACACTGG | 0.00047
CGGCACTA | -0.184
ACTTGTTC | 0.162
CCAGGAAG | -0.078
AATTTACC | 0.153
ATGTACAT | 0.378
CTCGTGTA | 0.353
CTAGGTAA | 0.182
ACTAGGCA | 0.425
GAATCTAA | -0.0012
ATGACCAG | 0.199
GTCCGGAC | 0.0843
GGATTACA | 0.371

Sequence | PBM E-score
CACTGTGA | -0.103
CCATCTCA | -0.228
ACTTGATA | 0.0522
GGATTACC | -0.0377
ATTCAATA | 0.0942
CTGCAGTC | -0.106
TATAGTCA | 0.188
CAGCCTGC | -0.106
ATGACACG | 0.384
CCTTAAGG | 0.345
ATCTTCAT | -0.0494
AGGTACTC | 0.333
ATCTACAT | 0.349
GAGGAACA | 0.176
AAGGCAGT | -0.0323
AAACTTCC | -0.145
GGTGGTGA | -0.179
TCTGGTAA | -0.0343
CTAGGCGA | -0.178
CAAAGGCG | 0.233
AAGGCATT | 0.362
AAGGCACA | 0.492
ATGCCTAG | 0.199
CGCGTGTA | 0.375
GCTAACTA | 0.00452

Sequence | PBM E-score
AAGAGCTC | 0.00626
GTGAGCCA | -0.12
ACGGTGCC | 0.343
TTCAGGAA | 0.337
GGTGCCAA | -0.14
ACGCATCG | -0.0642
ACGTGTTC | 0.221
AAATGGGG | -0.133
CAATTGCA | -0.0452
CTAGGCTC | 0.043
CCTGTCGA | 0.342
TGTACACA | 0.34
ACTATTAC | 0.25
AGGTGTAG | 0.0602
CATGTTTA | 0.371
CCACACCC | -0.133
TAAAAGCA | -0.123
ATAGGAAC | 0.456
ATGTTAAC | 0.397
ATGCAATG | -0.0896
AGAATCAC | -0.211
AAGAGAAC | 0.0546
ACACGTTA | 0.345
CGCAGGTC | 0.0458
